In PubChem BioAssay:
Activity calls are given as the source filed them. Unless noted, no rule for the calls is given here.

Experiments:
[1] = compound effects on lung adenocarcinoma cell viability – A549, calcein-AM fluorescence, 48 h, basal, profiling panel (AID 1162); conditions: higher = more signal; also: test concentration not given here
[2] = compound effects on differentiated 3T3-L1 adipocyte viability – cell-based, 3T3-L1 adipocytes, calcein-AM fluorescence, 48 h, basal, profiling panel (AID 1163); conditions: 3T3-L1 adipocytes viability, higher = more signal; also: test concentration not given here
[3] = compound effects on hepatocellular carcinoma cell viability – HepG2, calcein-AM fluorescence, 48 h, basal, profiling panel (AID 1164); conditions: higher = more signal; also: test concentration not given here
[4] = compound effects on multiple myeloma cell viability – MM1S, calcein-AM fluorescence, 48 h, basal, profiling panel (AID 1165); conditions: higher = more signal; also: test concentration not given here
[5] = calcein-AM signal in unstimulated myeloma cells – cell-based, calcein-AM fluorescence, 48 h, PK04 Diversity Set, profiling panel (AID 1166); conditions: RPMI8226 myeloma viability, higher = more signal;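 also: cells grown under basal conditions without added stimulus; test concentration not given here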
[6] = JC-1 mitochondrial signal, unstimulated HepG2 cells – cell-based, JC-1 fluorescence, 24 h, 100 nL compound, profiling panel (AID 1167); conditions: HepG2 mitochondrial potential, higher = more signal; also: test concentration not given here
[7] = JC-1 mitochondrial signal, unstimulated adipocytes – cell-based, JC-1 fluorescence, 3T3-L1 adipocytes, 24 h, 100 nL compound, profiling panel (AID 1168); conditions: JC-1 mitochondrial fluorescence, higher = more signal, called active from +8 up or from −8 down; also: test concentration not given here
[8] = JC-1 mitochondrial signal, unstimulated myeloma cells – cell-based, JC-1 fluorescence, RPMI8226, 24 h, 100 nL compound, profiling panel (AID 1169); conditions: JC-1 mitochondrial potential fluorescence, higher = more signal; also: test concentration not given here
[9] = JC-1 mitochondrial signal, unstimulated MM1S myeloma – cell-based, JC-1 fluorescence, 24 h, 100 nL compound, profiling panel (AID 1170); conditions: MM1S mitochondrial potential, higher = more signal; also: test concentration not given here
[10] = resazurin metabolic signal in A549 cells – cell-based, resazurin fluorescence, 24 h, PK04 Diversity Set, profiling panel (AID 1171); conditions: A549 viability, higher = more signal, called active from +8 up or from −8 down; also: test concentration not given here
[11] = resazurin metabolic signal in HepG2 cells – cell-based, resazurin fluorescence, 24 h, PK04 Diversity Set, profiling panel (AID 1172); conditions: HepG2 viability, higher = more signal; also: test concentration not given here
[12] = budding yeast growth changes without added modifier – OD600, strain BY4716, 24 h, basal condition, primary screen (AID 1173); conditions: S. cerevisiae BY4716 growth, OD600, 24 h; higher = more signal, called active from +8 up or from −8 down
[13] = viability profiling in MM1S myeloma cells – cell-based, resazurin fluorescence, basal, 24 h, PK04 Diversity Set, profiling panel (AID 1174); conditions: higher = more signal, called active from +8 up or from −8 down; also: test concentration not given here
[14] = biological target: Dihydroorotate dehydrogenase (quinone), mitochondrial (Plasmodium falciparum (isolate 3D7)) (UniProt Q08210); assay: inhibition of P. falciparum DHODH – biochemical, C-terminal His tag, absorbance 600 nm, primary screen (AID 1175); conditions: PfDHODH enzyme, DCIP absorbance 600 nm; higher = more signal, called active from +8 up or from −8 down;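 also: recombinant parasite enzyme with a five histidine tag at its C terminus; test concentration not given here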
Sequence of Dihydroorotate dehydrogenase (quinone), mitochondrial (Plasmodium falciparum (isolate 3D7)) (Q08210 whole entry, looked up): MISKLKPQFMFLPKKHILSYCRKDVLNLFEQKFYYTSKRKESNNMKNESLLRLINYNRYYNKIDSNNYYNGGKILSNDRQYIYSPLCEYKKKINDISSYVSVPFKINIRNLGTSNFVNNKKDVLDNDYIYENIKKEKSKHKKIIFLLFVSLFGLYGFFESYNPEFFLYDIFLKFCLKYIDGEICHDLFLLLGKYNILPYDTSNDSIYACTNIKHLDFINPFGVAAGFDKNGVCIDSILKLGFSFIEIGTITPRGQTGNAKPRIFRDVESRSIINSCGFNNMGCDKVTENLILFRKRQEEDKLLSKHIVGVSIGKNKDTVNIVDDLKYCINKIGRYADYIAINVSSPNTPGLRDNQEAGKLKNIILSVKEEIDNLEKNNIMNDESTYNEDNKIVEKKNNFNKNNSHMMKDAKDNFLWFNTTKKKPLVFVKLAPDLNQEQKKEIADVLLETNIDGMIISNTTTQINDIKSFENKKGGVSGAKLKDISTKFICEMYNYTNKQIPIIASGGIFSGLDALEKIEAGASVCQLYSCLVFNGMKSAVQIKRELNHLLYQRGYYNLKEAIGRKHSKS

[15] = inhibition of PAO1 biofilm formation – strain PAO1, LB-PBS medium, absorbance 600 nm, primary screen (AID 1176); also: test concentration not given here; conditions: P. aeruginosa PAO1 growth/biofilm, A600, 12 h; higher = more signal
[16] = growth modulation of vineyard yeast isolate – strain RM11-1a, OD600, basal, 24 h, primary screen (AID 1177);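 also: cultures grown under basal conditions with no added stressor; test concentration not given here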; conditions: S. cerevisiae RM11-1a growth, OD600, 24 h; higher = more signal, called active from +8 up or from −8 down
[17] = growth of efflux-deficient E. coli DRC39 – strain DRC39, OD650, 24 h, E. coli filamentation inducers, primary screen (AID 1178);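 also: growth measured as culture turbidity by optical density at 650 nm; test concentration not given here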; conditions: E. coli DRC39 acrAB, higher = more signal, called active from +8 up or from −8 down
[18] = growth of efflux-deficient E. coli DRC39 – strain DRC39, OD650, 48 h, E. coli filamentation inducers, primary screen (AID 1179);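 also: screen aims at cell division blockers that make cells filament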; conditions: E. coli DRC39 delta-acrAB growth, higher = more signal, called active from +8 up or from −8 down
[19] = viability profiling in RPMI8226 myeloma cells – cell-based, resazurin fluorescence, basal, 24 h, PK04 Diversity Set, profiling panel (AID 1180); conditions: higher = more signal;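 also: RPMI8826 multiple myeloma cell line at 5000 cells per well; test concentration not given here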
[20] = biological target: E3 ubiquitin-protein ligase XIAP (Homo sapiens) (UniProt P98170); assay: small molecules binding XIAP protein – biophysical, small-molecule microarray, fluorescence 635 nm, primary screen (AID 1181); conditions: higher = more signal;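 also: score merges 667 nm emission and signal to noise over triplicate slides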
Sequence of E3 ubiquitin-protein ligase XIAP (Homo sapiens) (P98170 whole entry, looked up): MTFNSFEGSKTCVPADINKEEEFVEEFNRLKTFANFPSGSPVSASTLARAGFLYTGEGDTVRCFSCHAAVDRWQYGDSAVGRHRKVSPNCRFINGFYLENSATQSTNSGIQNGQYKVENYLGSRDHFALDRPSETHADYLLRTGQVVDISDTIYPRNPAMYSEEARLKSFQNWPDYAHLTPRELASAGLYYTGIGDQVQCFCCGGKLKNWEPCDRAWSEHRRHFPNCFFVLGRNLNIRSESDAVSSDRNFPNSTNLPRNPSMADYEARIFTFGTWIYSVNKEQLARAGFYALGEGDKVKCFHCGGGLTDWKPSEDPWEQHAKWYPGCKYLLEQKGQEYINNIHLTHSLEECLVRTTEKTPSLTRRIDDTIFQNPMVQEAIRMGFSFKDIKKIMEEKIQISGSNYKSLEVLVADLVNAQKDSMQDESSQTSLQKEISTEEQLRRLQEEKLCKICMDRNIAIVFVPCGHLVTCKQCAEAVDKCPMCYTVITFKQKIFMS

Structure (SMILES) | z-score [1] | z-score [2] | z-score [3] | z-score [4] | z-score [5] | z-score [6] | z-score [7] | z-score [8] | z-score [9] | z-score [10] | z-score [11] | z-score [12] | z-score [13] | composite z-score [14] | z-score [15] | z-score [16] | z-score [17] | z-score [18] | z-score [19] | composite z-score [20]
COCCOC(=O)N1C(=O)[C@@]2(c3cc(C#CCC(C(=O)OC)C(=O)OC)ccc31)[C@H](C(N)=O)[C@H]1C(=O)O[C@H](c3ccccc3)[C@H](c3ccccc3)N1[C@@H]2c1ccc(O)cc1 | -0.181 | -0.187 | -1.52 | -3.37 | -4.02 | -0.864 | 2.05 (inactive) | -1.19 | -2.07 | 0.163 (inactive) | -0.0776 | 2.28 (inactive) | -2.92 (inactive) | -0.667 (inactive) | 6.87 (inactive) | 3.96 (inactive) | 0.714 (inactive) | 0.537 (inactive) | -4.48 | 0.0727
CCCCC(O)C1C=CC2C(=O)N(c3ccccc3)C(=O)C2N1Nc1ccccc1 (stereo not given) | 0.645 | -1.91 | -0.371 | 0.225 | -0.374 | -1.43 | 0.466 (inactive) | -0.241 | 0.0498 | 0.134 (inactive) | 0.281 | -1.67 (inactive) | -0.125 (inactive) | 0.477 (inactive) | -0.0625 (inactive) | 0.632 (inactive) | -0.407 (inactive) | 0.483 (inactive) | -0.0096 | 0.366
COC(=O)[C@@]1(Cc2ccc(F)cc2)[C@H]2c3cc(C(=O)N4CCCC4)n(CCc4ccccn4)c3C[C@H]2CN1C(=O)c1ccccc1 | 0.19 | -0.0629 | 0.278 | -0.118 | -0.431 | 1.98 | -0.962 (inactive) | -0.815 | -0.515 | 0.182 (inactive) | -0.386 | 0.842 (inactive) | -0.232 (inactive) | 0.224 (inactive) | 0.647 (inactive) | 0.564 (inactive) | -0.803 (inactive) | -0.588 (inactive) | -0.102 | 0.0853
CCCNC(=O)[C@@]1(c2ccc([N+](=O)[O-])cc2)CC(=O)N(C(C)C)[C@@H]1c1ccc(CO)cc1 | 0.186 | 0.81 | -0.359 | 0.167 | 0.11 | -0.534 | -0.584 (inactive) | 0.195 | 0.892 | 0.0564 (inactive) | 0.0889 | -0.324 (inactive) | -0.96 (inactive) | 0.0058 (inactive) | 0.373 (inactive) | -0.355 (inactive) | 0.388 (inactive) | -0.508 (inactive) | 0.123 | 0.0692
